These results are taken from PubChem BioAssay.

The source made the active and inactive calls. Unless noted, the rule behind the calls is not given here.

Experiment [1] deals with XIP peptide (Xip251-270) binding. Description: small-molecule binders of XIP peptide, primary screen, biochemical, small-molecule microarray, fluorescence 635/667 nm, 0.1 µg/mL protein (AID 1182). Conditions: fluorescent protein binding, 635 nm, higher = more signal, called active from +8 up or from −8 down.
Experiment [2] relates to XIP peptide (Xip251-270). Description: small-molecule binders of XIP peptide, primary screen, biochemical, small-molecule microarray, fluorescence 635/667 nm, 0.5 µg/mL protein (AID 1183). The settings on record: small-molecule microarray binding, fluorescence 635 nm; higher = more signal.
Experiment [3] is described as follows: Plasmodium falciparum growth inhibition, primary screen, strain 3D7, DAPI fluorescence, 100 nL (AID 1184).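 Note: parasites grown inside human red blood cells in medium with human serum.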 Conditions: P. falciparum 3D7 growth, 3 d, higher = more signal.
Experiment [4] has as its target Homeobox protein Hox-A13 (Mus musculus) (UniProt Q62424). Kind of experiment: inhibitors of HoxA13-DNA binding, primary screen, biochemical, fluorescence polarization, labeled oligonucleotide (AID 1185). Conditions: 15 min, higher = more signal, called active from +8 up or from −8 down. (In fluorescence polarisation assays a small probe gives low polarisation when free and higher when bound to something large.)

The nature of experiment [5]: inhibitors of hydroxyurea-induced Chk1 phosphorylation, primary screen, imaging, HeLa, phospho-Chk1 antibody, percent positive cells (AID 1186). The settings on record: hydroxyurea-induced phospho-Chk1 immunofluorescence imaging, higher = more signal.
Experiment [6] is described as follows: inhibitors of hydroxyurea-induced Chk1 phosphorylation, primary screen, imaging, HeLa, phospho-Chk1 nuclear intensity (AID 1187). The settings on record: hydroxyurea-induced phospho-Chk1 immunofluorescence imaging, higher = more signal.

Chain of Homeobox protein Hox-A13 (Mus musculus) (Q62424 whole entry, looked up): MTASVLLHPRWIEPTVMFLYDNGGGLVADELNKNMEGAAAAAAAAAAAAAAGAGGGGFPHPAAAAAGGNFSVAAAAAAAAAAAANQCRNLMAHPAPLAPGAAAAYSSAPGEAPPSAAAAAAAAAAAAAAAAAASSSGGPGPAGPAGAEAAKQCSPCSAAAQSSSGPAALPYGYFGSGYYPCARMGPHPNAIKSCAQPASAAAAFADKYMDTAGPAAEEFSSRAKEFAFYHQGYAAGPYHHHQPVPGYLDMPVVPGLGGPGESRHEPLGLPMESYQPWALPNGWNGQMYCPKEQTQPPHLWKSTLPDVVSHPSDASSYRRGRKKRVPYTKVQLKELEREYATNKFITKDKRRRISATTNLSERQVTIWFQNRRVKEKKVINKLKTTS

`CN1C(=O)C2C=CC(C(O)c3c(F)cccc3Cl)N(NC(=O)OC(C)(C)C)C2C1=O` (configuration not stated): the composite z-score in experiment [1] was 1.69 (inactive); in experiment [2] it was 0.836. Further, the z-score was 0.436 in experiment [3], -1.51 (inactive) in experiment [4], 0.0188 (inactive) in experiment [5] and 0.0545 (inactive) in experiment [6].
For the molecule `O=C(NCc1ccccc1)[C@@H]1c2ccccc2C(=O)N(C2Cc3ccccc3C2)[C@H]1c1ccc(CO)cc1`, the composite z-score in experiment [1] is 0.72 (inactive); in experiment [2], 0.731. Further, the z-score is -0.276 in experiment [3], -2.13 (inactive) in experiment [4], 0.26 (inactive) in experiment [5] and -0.16 (inactive) in experiment [6].
Consider `C#CCOc1ccc(C[C@@H](C(=O)OC)N(CC#C)[C@@H](/C=C/C2CC2)[C@H](O)Cc2ccccc2)cc1`, for which the composite z-score in experiment [1] is -0.365 (inactive); in experiment [2] it was -0.119. Moreover, the z-score was -1.21 in experiment [3], -3.88 (inactive) in experiment [4], -0.146 (inactive) in experiment [5] and -0.432 (inactive) in experiment [6].
Turning to `O=C(CS)NCCCCCNC(=O)[C@@H]1C[C@@H]2C(=O)NCC(=O)N2[C@@H]1c1ccc(O)cc1`, the composite z-score is 0.366 (inactive) in experiment [1] and 0.352 in experiment [2]. The z-score in experiment [3] is -1.16; in experiment [4], -1.43 (inactive); in experiment [5] it was 0.258 (inactive); in experiment [6], 0.425 (inactive).
With `O=C(CS)NCCCCCNC(=O)[C@@H]1C[C@@H]2C(=O)NCC(=O)N2[C@@H]1c1cccc(OCCO)c1`, the composite z-score in experiment [1] is 1.96 (inactive); in experiment [2], 0.343. Further, the z-score in experiment [3] is 0.082; in experiment [4], -3.25 (inactive); in experiment [5] it was -0.128 (inactive); in experiment [6], 0.361 (inactive).
Regarding `O=C1C2C=CC(C(O)c3ccc4c(c3)OCO4)N(Nc3ccc([N+](=O)[O-])cc3)C2C(=O)N1c1ccccc1` (configuration not stated), the composite z-score was -0.164 (inactive) in experiment [1] and 0.473 in experiment [2]. Further, the z-score is -0.54 in experiment [3], -4.87 (inactive) in experiment [4], 0.0611 (inactive) in experiment [5] and -0.825 (inactive) in experiment [6].
On to `CCCC[C@@H]1C[C@H]1[C@@H](NC(=O)c1cccnc1)c1ccc(Cl)cc1`, for which the composite z-score is -1.19 (inactive) in experiment [1] and -1.83 in experiment [2]. The z-score was -0.577 in experiment [3], 1.33 (inactive) in experiment [4], -0.308 (inactive) in experiment [5] and -0.437 (inactive) in experiment [6].
In the case of `[N-]=[N+]=NCc1ccccc1[C@@H]1OC(c2ccc(OCCCO)cc2)=N[C@]1(CCS(=O)(=O)c1ccccc1)C(=O)N1CCOCC1`, the composite z-score was 1.06 (inactive) in experiment [1] and 0.712 in experiment [2]. Besides, the z-score in experiment [3] was -2.36; in experiment [4], -1.69 (inactive); in experiment [5] it was -0.535 (inactive); in experiment [6] it was -0.137 (inactive).
Regarding `O=C1C2C=CC(C(O)COCc3ccccc3)N(Nc3ccc([N+](=O)[O-])cc3)C2C(=O)N1c1ccccc1` (configuration not stated), the composite z-score in experiment [1] was -0.183 (inactive); in experiment [2], -0.006. Besides, the z-score in experiment [3] was -1.2; in experiment [4], -3.13 (inactive); in experiment [5] it was 0.0045 (inactive); in experiment [6] it was 0.54 (inactive).
Regarding `COc1ccc(NN2C(C(O)c3ccc(N(C)C)cc3)C=CC3C(=O)N(C4CCCCC4)C(=O)C32)cc1` (configuration not stated), the composite z-score is 1.02 (inactive) in experiment [1] and 0.68 in experiment [2]. The z-score in experiment [3] was -0.087; in experiment [4], -4.68 (inactive); in experiment [5], -0.217 (inactive); in experiment [6], -0.837 (inactive).
Regarding `COc1cc(CO)cc(I)c1O[C@H]1C=C(C(=O)NCCO)C[C@@H](NC[C@@H]2CCCO2)[C@@H]1O`, the composite z-score in experiment [1] is 0.546 (inactive); in experiment [2], 0.711. In addition, the z-score was -1.22 in experiment [3], -6.95 (inactive) in experiment [4], -0.399 (inactive) in experiment [5] and -1.01 (inactive) in experiment [6].
Take `CN(C)CCCC[C@@H]1NC(=O)[C@H]2C[C@@H](C(=O)NCCCCCN)[C@@H](c3cccc(OCCO)c3)N2C1=O`: the composite z-score in experiment [1] was 2.88 (inactive); in experiment [2], 0.84. Besides, the z-score in experiment [3] is -0.419; in experiment [4], -2.91 (inactive); in experiment [5], 0.658 (inactive); in experiment [6], 0.729 (inactive).
Take `COc1ccc(C(O)C2C=CC3C(=O)N(C)C(=O)C3N2N(c2ccccc2)c2ccccc2)c2ccccc12` (configuration not stated): the composite z-score in experiment [1] was 0.742 (inactive); in experiment [2] it was 0.763. The z-score in experiment [3] was 0.889; in experiment [4] it was -2.84 (inactive); in experiment [5] it was 0.436 (inactive); in experiment [6], 0.15 (inactive).
Regarding `CS(=O)(=O)CCOC(=O)C1=CC(CCCO)=CC(c2ccc(CN3CCCC3)cc2)N(Cc2cccc(OC(F)(F)F)c2)C=C1C(=O)OCCS(C)(=O)=O` (configuration not stated), the composite z-score in experiment [1] was 0.211 (inactive); in experiment [2] it was 0.584. In addition, the z-score in experiment [3] is -2.79; in experiment [4] it was -1.82 (inactive); in experiment [5], 0.157 (inactive); in experiment [6], 1.28 (inactive).
As for `C=CC1c2cc(O)c(OC)cc2CCN1Cc1cccc(OC(F)(F)F)c1` (configuration not stated), the composite z-score in experiment [1] is 1.81 (inactive); in experiment [2], 0.918. For the same molecule, the z-score in experiment [3] was -1.8; in experiment [4], -4.91 (inactive); in experiment [5], 0.08 (inactive); in experiment [6], 0.362 (inactive).
Regarding `COCCOC(=O)N1C(=O)[C@@]2(c3cc(C#CC4(O)CCCCCC4)ccc31)[C@H](c1ccccc1OCCO)N1[C@H](c3ccccc3)[C@H](c3ccccc3)OC(=O)[C@H]1[C@@H]2C(=O)N1CCc2cc(OC)c(OC)cc2C1`, the composite z-score is 0.164 (inactive) in experiment [1] and 0.741 in experiment [2]. Further, the z-score in experiment [3] was -1.89; in experiment [4] it was -0.494 (inactive); in experiment [5], -0.149 (inactive); in experiment [6], 0.27 (inactive).
With `C[N+](C)(C)CCCC[C@@H]1NC(=O)[C@H]2C[C@@H](C(=O)NCCCCCCNC(=O)CS)[C@@H](c3ccc(O)cc3)N2C1=O`, the composite z-score is 0.945 (inactive) in experiment [1] and -0.502 in experiment [2]. Also, the z-score in experiment [3] is 0.0331; in experiment [4], -2.68 (inactive); in experiment [5], -0.888 (inactive); in experiment [6] it was -0.233 (inactive).
